A short description of assay [1]: qHTS of pediatric cancer cell lines to identify multiple opportunities for drug repurposing: Primary screen for SK-N-SH cells (AID 1347098). Further: nearly all actives have a fitted effect of over 65% in size. Further: potency means the concentration at half of the fitted maximal effect. The gist of the method: (§1)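 Cells (500-1,000/well) rested 5 h, then received compounds for 48 h; metabolically active cells were measured by CellTiter-Glo luminescence. Final concentrations spanned up to 46 µM (MIPE, 11-point) or 0.59 nM-46 µM (NPC, 8-point) in primary screens, 11-point in follow-ups.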

Assay [2] can be described thus: qHTS of pediatric cancer cell lines to identify multiple opportunities for drug repurposing: Primary screen for LAN-5 cells (AID 1347100). Further: potency means the concentration at half of the fitted maximal effect. The essentials: (§2)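 Viability after 48 h compound treatment at 37C, 500-1,000 cells/well, read as ATP luminescence with CellTiter-Glo. Primary screens used 11-point (MIPE, 0.78 nM-46 µM) or 8-point (NPC, 0.59 nM-46 µM) final concentrations; follow-up screens used 11-point dilutions.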

Assay [3] in a line: qHTS of pediatric cancer cell lines to identify multiple opportunities for drug repurposing: Primary screen for BT-12 cells (AID 1347101). Further: nearly all actives have a fitted effect of over 25% in size. Further: potency means the concentration at half of the fitted maximal effect. The essentials: as §1
The nature of assay [4]: qHTS of pediatric cancer cell lines to identify multiple opportunities for drug repurposing: Primary screen for Rh18 cells (AID 1347102). Further: nearly all actives have a fitted effect of over 65% in size. Further: potency means the concentration at half of the fitted maximal effect. The gist of the method:
as §2

Assay [5] in a line: qHTS of pediatric cancer cell lines to identify multiple opportunities for drug repurposing: Primary screen for OHS-50 cells (AID 1347103). Further: nearly all actives have a fitted effect of over 40% in size. Further: potency means the concentration at half of the fitted maximal effect. The essentials:
as §1

A short description of assay [6]: qHTS of pediatric cancer cell lines to identify multiple opportunities for drug repurposing: Primary screen for RD cells (AID 1347104). Further: nearly all actives have a fitted effect of over 55% in size. Further: potency means the concentration at half of the fitted maximal effect. The essentials: (§3)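 Quantitative HTS format: each compound titrated (MIPE 11 points from 0.78 nM, NPC 8 points from 0.59 nM) onto cells plated 5 hours earlier. After 48 h at 37 degrees C, CellTiter-Glo luminescence was recorded.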

Assay [7] in a line: qHTS of pediatric cancer cell lines to identify multiple opportunities for drug repurposing: Primary screen for control Hh wild type fibroblast cells (AID 1347106). Further: nearly all actives have a fitted effect of over 55% in size. Further: potency means the concentration at half of the fitted maximal effect. The gist of the method:
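Cells (500-1,000/well) in growth media were settled 5 h at 37 degrees C, then given compounds for 48 h. Viability was read as CellTiter-Glo luminescence. Primary runs used MIPE at 11 points (0.78 nM-46 µM) and NPC at 8 points (0.59 nM-46 µM); follow-ups used 11 points.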

The nature of assay [8]: qHTS of pediatric cancer cell lines to identify multiple opportunities for drug repurposing: Primary screen for NB1643 cells (AID 1347099). Further: nearly all actives have a fitted effect of over 50% in size. Further: potency means the concentration at half of the fitted maximal effect. The essentials: as §3
The nature of assay [9]: qHTS of pediatric cancer cell lines to identify multiple opportunities for drug repurposing: Primary screen for MG 63 (6-TG R) cells (AID 1347105). Further: nearly all actives have a fitted effect of over 50% in size. Further: potency means the concentration at half of the fitted maximal effect. The gist of the method:
as §3

A short description of assay [10]: qHTS of pediatric cancer cell lines to identify multiple opportunities for drug repurposing: Primary screen for Rh30 cells (AID 1347107). Further: series mostly up to about 46 µM; nearly all actives have a fitted effect of over 75% in size. The essentials:
as §2

SMILES strings stand for the structures. Results filed as inconclusive are left out. The source made the active and inactive calls. The call rests on the fitted dose curve; in most records, active means well fitted curve in the direction sought with a large enough effect; inconclusive means small, poorly fitted or top-dose-only effect, or another doubt; inactive means no such curve, though single readings can be large; an effect the other way counts as inactive or inconclusive.

30 molecules from PubChem BioAssay (NCATS) can be followed below.

As to `CCCCCCCCCCCC[N+](C)(C)CCOc1ccccc1`, the Potency is 13.7 µM (active) in assay [1]; 23.7 µM (active) in assay [2]; 24.6 µM (active) in assay [3]; 8.41 µM (active) in [4]; 4.9 µM (active) in assay [5]; 23.7 µM (active) in assay [6]. In assay [7], the Potency result was “inactive”.
Turning to `O=C(NC(=O)c1c(F)cccc1F)Nc1cc(Cl)c(OC(F)(F)C(F)C(F)(F)F)cc1Cl` (stereo unspecified), the Potency result in assay [1], in assay [8], in [4], in [6], in assay [9] and in assay [7] was “inactive” throughout. The Potency result in assay [10] is “inactive”.
Consider `c1ccc2c(c1)Sc1ccccc1N2CC1CN2CCC1CC2` (stereo unspecified), for which the Potency was 27.3 µM (active) in assay [1]; 23.7 µM (active) in [8]; 15.5 µM (active) in [3]; 23.7 µM (active) in assay [4]; 19.5 µM (active) in assay [5]; 15 µM (active) in assay [6]. The Potency in [9] was 21.1 µM (active).
Turning to `COc1ccc(C(=O)N2CCCC2=O)cc1`, the Potency entry in assay [1], in [2], in assay [3], in assay [4], in assay [5] and in [6] was “inactive” in each case. Moreover, the Potency entry in assay [9], in assay [7] and in assay [10] was “inactive” in each case.
Take `C=CC[C@]1(O)CC[C@H]2[C@@H]3CCC4=CC(=O)CCC4=C3C=C[C@@]21C`: the Potency result in [1], in [2], in assay [4], in assay [6] and in [10] was “inactive” throughout.
For `OC(c1ccccc1)(c1ccccc1)C1CCNCC1`, the Potency result in assay [1], in assay [8], in assay [2], in assay [3], in assay [6] and in assay [9] was “inactive” in each case. Besides, the Potency result in assay [7] and in [10] was “inactive” in each case.
Turning to `CC1N=C(N)OC1c1ccccc1` (stereo unspecified), the Potency entry in assay [1], in [2], in assay [3], in [4], in assay [5] and in [6] was “inactive” throughout. The Potency result in assay [7] and in [10] was “inactive” in each case.
`C[C@@H]1CN(C2CCC(C#N)(c3ccc(F)cc3)CC2)CC[C@]1(C(=O)O)c1ccccc1` (stereo partly specified): the Potency entry in [1], in assay [2], in assay [3], in [4], in assay [5] and in assay [6] was “inactive” each time. For the same molecule, the Potency entry in assay [7] and in assay [10] was “inactive” throughout.
For `C[C@@H]1CC[C@H]2[C@@H](C)C(=O)O[C@@H]3O[C@@]4(C)CC[C@@H]1[C@]32OO4`, the Potency result in [1], in assay [8], in [2], in [4], in assay [5] and in [9] was “inactive” throughout. The Potency entry in assay [7] and in [10] was “inactive” throughout.
For `COc1ccc2[nH]cc(CCN(C(C)C)C(C)C)c2c1`, in assay [1], the Potency is 36.1 µM (active). In addition, the Potency entry in assay [2], in assay [3], in [4], in [6], in assay [9] and in assay [7] was “inactive” each time. The Potency entry in assay [10] is “inactive”.
For `C#C[C@]1(O)C=C[C@H]2[C@@H]3CCC4=CC(=O)CC[C@@H]4[C@H]3CC[C@@]21CC`, the Potency result in assay [1], in [2], in assay [3], in assay [4], in assay [6] and in assay [9] was “inactive” in each case. The Potency entry in [7] and in [10] was “inactive” in each case.
With `O=C1CN2CCOC2(c2ccccc2Cl)c2cc(Cl)ccc2N1` (stereo unspecified), the Potency result in assay [1], in [2], in assay [3], in assay [4], in assay [6] and in [9] was “inactive” throughout. Moreover, the Potency result in assay [7] and in assay [10] was “inactive” throughout.
As to `ClCCCN1CCN(c2cccc(Cl)c2)CC1`, the Potency entry in [1], in [2], in assay [3], in assay [4], in [6] and in assay [9] was “inactive” throughout. Further, the Potency result in assay [7] was “inactive”.
For the molecule `C[C@@H]1O[C@@H](O[C@@H]2C=C3CC[C@@H]4[C@H](CC[C@]5(C)[C@@H](c6ccc(=O)oc6)CC[C@]45O)[C@@]3(C)CC2)[C@H](O)[C@H](O)[C@H]1O`, the Potency was 0.0687 µM (active) in [1]; 0.0067 µM (active) in [8]; 0.0106 µM (active) in [2]; 0.0031 µM (active) in assay [3]; 0.0025 µM (active) in assay [5]; 0.0015 µM (active) in assay [6]. Besides, the results for the Potency in assay [9] and in assay [7] were 0.0017 µM (active) and 0.0075 µM (active), respectively.
For the molecule `CNC(C)Cc1ccc2c(c1)OCO2` (stereo unspecified), the Potency entry in assay [1], in assay [8], in [2], in assay [3], in [4] and in [5] was “inactive” each time. Also, the Potency entry in assay [9], in [7] and in assay [10] was “inactive” in each case.
On to `ClC1=C(Cl)C2(Cl)C(CBr)CC1(Cl)C2(Cl)Cl` (stereo unspecified), for which the Potency entry in assay [1], in assay [2], in assay [3], in assay [4], in assay [5] and in [6] was “inactive” each time. The Potency result in [9] was “inactive”.
As for `CC(CC(C(N)=O)(c1ccccc1)c1ccccc1)N(C)C` (stereo unspecified), the Potency entry in assay [1], in assay [8], in [2], in assay [3], in assay [4] and in assay [6] was “inactive” in each case. The Potency entry in assay [9] and in [10] was “inactive” in each case.
`CN1C(=O)CN=C(c2ccccc2)c2cc(Cl)ccc21`: the Potency entry in [1], in assay [2], in [3], in assay [6] and in [10] was “inactive” in each case.
In the case of `CCOC(C(=O)OCCN(C)C)(c1ccccc1)c1ccccc1`, the Potency entry in assay [1], in [2], in assay [3], in assay [4], in assay [6] and in [10] was “inactive” throughout.
For the molecule `O=C(CCCN1CCC(n2c(=O)[nH]c3ccccc32)CC1)c1ccc(F)cc1`, the Potency entry in assay [1], in [2], in assay [4], in [6], in [7] and in assay [10] was “inactive” each time.
With `C[C@]12CC[C@H](O)CC1=CC[C@@H]1[C@@H]2CC[C@]2(C)C(=O)CC[C@@H]12`, the Potency entry in assay [1], in assay [8], in [2], in assay [3], in [4] and in assay [6] was “inactive” each time. In [7], the Potency entry is “inactive”.
Regarding `CCN(CC)Cc1nccn1-c1ccc([N+](=O)[O-])cc1C(=O)c1ccccc1Cl`, the Potency entry in assay [1], in assay [2], in [3], in [4], in assay [6] and in assay [9] was “inactive” in each case.
Consider `CC(C)=CCN1CC[C@@]2(C)c3cc(O)ccc3C[C@@H]1[C@@H]2C`, for which the Potency entry in assay [1], in assay [8], in assay [2], in assay [3], in assay [4] and in assay [9] was “inactive” in each case. For the same molecule, the Potency entry in assay [7] and in [10] was “inactive” throughout.
Take `O=c1[nH]c2cc(Cl)ccc2n1C1CCNCC1`: the Potency result in assay [1], in assay [2], in assay [3], in assay [4], in [5] and in [6] was “inactive” in each case. Besides, in [10], the Potency entry is “inactive”.
Consider `CN1C(=O)[C@@H](NC(=O)c2cc3ccccc3[nH]2)N=C(c2ccccc2)c2ccccc21`, for which the Potency entry in assay [1], in assay [3], in [4], in [5], in assay [9] and in [7] was “inactive” each time.
In the case of `CNC(=O)NC(O)C(Cl)(Cl)Cl` (stereo unspecified), the Potency entry in assay [1], in assay [2], in assay [3], in [4], in assay [5] and in [6] was “inactive” throughout. Further, the Potency result in assay [7] and in assay [10] was “inactive” throughout.
With `O=C(CCCCl)c1ccc(F)cc1`, the Potency result in [1], in [2], in assay [3], in [4], in [5] and in [6] was “inactive” throughout. In addition, the Potency result in assay [9], in assay [7] and in assay [10] was “inactive” in each case.
`NC1(c2ccccc2)CCCCC1`: the Potency result in [1], in assay [2], in [4] and in assay [9] was “inactive” each time.
On to `C=CCOC(Cn1ccnc1)c1ccc(Cl)cc1Cl` (stereo unspecified), for which the Potency result in assay [1], in [2], in [4], in assay [6], in assay [9] and in assay [10] was “inactive” in each case.
Regarding `Oc1c(Br)cc(Br)cc1Br`, the Potency entry in assay [1], in [2], in [3], in [4], in assay [5] and in assay [6] was “inactive” throughout. Moreover, the Potency result in assay [7] and in assay [10] was “inactive” throughout.
